ULK1 inh: blocks human autophagy kinase ULK1; AlphaScreen Atg13 phosphorylation by ULK1, luminescence; inhibition, % at 5.96 µM; hit rate 1.9% among 30,000; AID 1259251; in the data active = inhibition above about 43%
ASK1 primary: inhibitors of human ASK1 kinase | hit rate 0.99% among 22,000 | inhibition, % at 7.44 µM | Q99683 | AlphaScreen MKK6 phosphorylation by ASK1, luminescence; in the data active = inhibition above about 35%
Large screens that a line does not name were inactive. Rows were chosen to be rich in hits. Some 2.5% of all compounds tested hit in one or more screens of this group.

Cc1cnc(-c2ccc(C(N)=O)cc2)nc1NCc1nc2ccccc2[nH]1	none
CNC(=O)c1ccccc1Nc1cc(Nc2ccc(C(=O)NC[C@H](O)C(=O)N(C)C)cc2OC)ncc1C(F)(F)F	ULK1 inh 89
c1cc(-n2cnc(N3CCOCC3)n2)ccc1Nc1cc2cc(-c3cn[nH]c3)ccc2cn1	ULK1 inh 87
c1ccc(Nc2nc(Nc3ccccn3)nc3nc[nH]c23)cc1	none
c1cc(-n2cnc(N3CCOCC3)n2)ccc1Nc1ncc2ccc(-c3cn[nH]c3)cc2n1	ULK1 inh 74
FC(F)(F)c1cccc(CNc2ccnc(NCCN3CCOCC3)n2)c1	none
OC1CCN(c2ccc(Nc3nccc(-c4cc(F)cc(N5CCOCC5)c4)n3)cc2)CC1	ULK1 inh 45
COc1cc(N2CCOCC2)ccc1Nc1cc(Nc2cccnc2)c(C(F)(F)F)cn1	none
Cc1cc(Nc2ccccc2)nc(Nc2ccc(N3CCOCC3)cc2)n1	none
Cc1cnc(Nc2ccc(C(F)(F)F)cc2)nc1NCCOc1ccccc1	none
Nc1cccc(-c2nc(N)c3ncn(C4CCCCC4)c3n2)c1	none
O=C1CCCN1CCCNc1nc(Nc2ncccn2)nc2nc[nH]c12	none
COc1cc(NC(=O)C(N)c2ccc(Cl)cc2)c(F)cc1-c1cn[nH]c1 (centres undefined)	ULK1 inh 65
CNS(=O)(=O)c1ccccc1Nc1nc(Nc2cc(OC)ccc2OC)ncc1Br	ULK1 inh 64
CN1CCN(C(=O)c2ccc(-c3nc(Nc4ccccc4)c4ncn(Cc5ccc(C(F)(F)F)cc5)c4n3)cc2)CC1	none
O=C(O)c1ccccc1Nc1ccccn1	none (no result: ASK1 primary)
COc1cc2nc(Nc3cccc(N(C)C)c3)nc(NCc3ccccc3)c2cc1OC	none
Cn1cc(-c2ccc3cnc(Nc4ccc(-n5cnc(N6CCCC(O)C6)n5)cc4)nc3c2)cn1 (centres undefined)	ULK1 inh 79
O=C(NCCCN1CCOCC1)c1ccnc(-n2ncc3cc(Nc4c(Cl)cccc4Cl)ccc32)c1	none
COc1cc(N2CCOCC2)ccc1Nc1cc(Nc2ccccc2C(=O)N(C)C)c(C(F)(F)F)cn1	ULK1 inh 74
Cc1ncn(-c2ccc(Nc3ncc4cccc(-c5cnn(C)c5)c4n3)cc2)n1	none
CCc1nnc(N/N=C/c2ccccc2Cl)n1N	ULK1 inh 48 (no result: ASK1 primary)
Cn1cc(-c2nc(Nc3ccc(-n4cnc(N5CCOCC5)n4)cc3)ncc2F)cn1	none
CCCNc1nc(N2CCCC2CO)nc2c1ncn2Cc1ccc(C(F)(F)F)cc1 (centres undefined)	none
Cc1ncn(-c2ccc(Nc3ncc4cccc(-c5cnn(CC6CC6)c5)c4n3)cc2)n1	ULK1 inh 64
Fc1cc(-c2nc(Nc3cccc(Cn4cccn4)c3)ncc2F)cc(N2CCOCC2)c1	none
CCN(CC)C(=O)C1CCCN(c2nc(C)cc(NCCCN3CCCC3=O)n2)C1 (centres undefined)	none
Fc1cc(-c2ccnc(Nc3ccc(N4CCOCC4)cc3)n2)cc(N2CCOCC2)c1	none
COc1cc(Nc2ncc(C)c(NCCOc3ccccc3)n2)cc(OC)c1OC	ULK1 inh 63
Cc1cc(NCc2cccc(C(F)(F)F)c2)nc(Nc2ccc(C(F)(F)F)cc2)n1	none
CN(C)S(=O)(=O)Nc1ccc(-c2ccnc(Nc3ccc(S(N)(=O)=O)cc3)n2)cc1	ULK1 inh 48
N/C(=N\OC(=O)c1sc2ccccc2c1Cl)c1ncon1	none (no result: ASK1 primary)
O=C(NCc1nc2ccccc2[nH]1)c1csc(N2CCN(Cc3ccc4c(c3)OCO4)CC2)n1	none
CN(C)CCCOc1cc(-c2cn[nH]c2)c(F)cc1NC(=O)C(N)c1ccc(Cl)cc1 (centres undefined)	none
CC(C)NCC(O)CO (centres undefined)	none (no result: ASK1 primary)
CC(C)n1c(Nc2cccc(N(C)C)c2)nc2c(Nc3ccc(N4CCOCC4)cc3)ncnc21	ASK1 primary 37
Cc1ccc(-c2ncn(-c3ccc(Nc4ncc5ccc(-c6cnn(C)c6)nc5n4)cc3)n2)cn1	none
Cc1cnc(Nc2ccc(N3CCOCC3)cc2)nc1Nc1ccccc1	none
Cn1cc(-c2ccc3cnc(Nc4ccc(C(=O)N5CCOCC5)cc4)nc3c2)cn1	ULK1 inh 73
N#Cc1ccc(Nc2nccc(-c3cncc(N4CCOCC4)c3)n2)cc1	none
O=C(NCCN1CCOCC1)C1CCN(c2ccc(Nc3ccncn3)nn2)CC1	none
OCC1CCCN1c1nc(Nc2ccc3c(c2)OCO3)c2[nH]cnc2n1 (centres undefined)	none
COc1cc(Nc2cc(C)nc(Nc3cc(OC)c(OC)c(OC)c3)n2)cc(OC)c1OC	none
O=C(O)c1c(Cl)c(Cl)c(Cl)c(Cl)c1-c1c2cc(I)c(=O)c(I)c-2oc2c(I)c(O)c(I)cc12	ULK1 inh 45 (no result: ASK1 primary)
COc1cc(Nc2nc(Nc3ccccc3)ncc2C)cc(OC)c1OC	ULK1 inh 62
O=C(Nc1ccc2[nH]ncc2c1)C1CCNCC1	ULK1 inh 56
O=C1CCCN1CCn1cnc2c(Nc3ccc(N4CCOCC4)cc3)nc(Nc3nccc4ccccc34)nc21	none
O=C(c1cccc(Nc2ccc3[nH]ncc3c2)n1)N1CCOCC1	ULK1 inh 48
CN(C)CCNc1onc(-c2ccnc(Nc3ccc(N4CCOCC4)cc3)c2)c1-c1ccc(F)cc1	none
CC(C)n1cnc2c(Nc3ccc(N4CCOCC4)cc3)nc(Nc3ccccn3)nc21	ULK1 inh 69
CC(=O)Nc1ccc(Nc2nc(-c3ccc(N4CCOCC4)nc3)nc3nc[nH]c23)cc1	none
CNS(=O)(=O)c1ccccc1Nc1cc(Nc2ccc(N3CCCC3=O)cc2)ncc1C(F)(F)F	ULK1 inh 50
c1ccc(Nc2nc(NC3CC3)c3[nH]cnc3n2)nc1	none
Cn1cc(-c2nc(Nc3ccc(N4CCOCC4)cc3)ncc2F)cn1	none
Cn1nc(C2CC2)cc1Nc1cc(Nc2ccc(N3CCOCC3)cc2)ncc1C(F)(F)F	ULK1 inh 46
c1ccc(CN2CCC(Nc3nc(NCc4ccc5c(c4)OCO5)nc4nc[nH]c34)CC2)cc1	none
Cn1cc(-c2ccc3cnc(Nc4ccc(-n5ccnc5)cc4)nc3c2)cn1	ULK1 inh 88
CN(C)c1cccc(Nc2nc(NC3CC3)c3ncn(Cc4ccc(C(F)(F)F)cc4)c3n2)c1	none
COC(=O)CNC(=O)c1ncccc1Oc1nc(OC)cc(OC)n1	none (no result: ASK1 primary)
O=C(NC1CC1)c1ccc(-c2nc(NCCc3ccc(O)cc3)c3[nH]cnc3n2)cc1	none
COc1cc(N2CCOCC2)ccc1Nc1cc(NCc2ccccc2)c(C(F)(F)F)cn1	none
Cc1ncn(-c2ccc(Nc3nccc(-c4ccc(N5CCC6(CC5)OCCO6)c(C#N)c4)n3)cc2)n1	none
CS(=O)(=O)Nc1ccc(-c2ccnc(Nc3ccc(N4CCC(O)CC4)cc3)n2)cc1	ULK1 inh 75
O=C1CCCN1CCCNc1nccc(Nc2ccc(Oc3ccccc3)cc2)n1	none
Cc1cnc(Nc2ccc(-n3ccnc3)cc2)nc1NCCCN1CCCC1=O	ULK1 inh 69
COc1ccc(CCNc2nc(NC3CCN(Cc4ccccc4)CC3)nc3c2ncn3Cc2ccc(C(F)(F)F)cc2)cc1	none
COc1ccc(-c2ccc(C(=O)Nc3cc(OC)c(OC)c(OC)c3)s2)cc1	none
CC(=O)Nc1ccc(Nc2nc(N3CCN(Cc4ccc5c(c4)OCO5)CC3)ncc2C)cc1	none
Fc1cnc(Nc2ccc(CN3CCCCC3)cc2)nc1-c1cc(N2CCOCC2)cc(C(F)(F)F)c1	none
O=C(N/N=C\c1ccc(-c2ccc([N+](=O)[O-])cc2)o1)c1cnccn1	none (no result: ASK1 primary)
N[C@@H](Cc1cc(I)c(Oc2cc(I)c(O)c(I)c2)c(I)c1)C(=O)O	ULK1 inh 79 (no result: ASK1 primary)
CCCCCCCCCCCCCCCC[N+](C)(C)CC	none (no result: ASK1 primary)
Cc1ncn(-c2ccc(Nc3nccc(-c4cc(N5CCOCC5)ccc4S(C)(=O)=O)n3)cc2)n1	none
Cc1ccc(NS(=O)(=O)c2ccc([N+](=O)[O-])cc2[N+](=O)[O-])cc1	none (no result: ASK1 primary)
